An excerpt weighted towards active compounds, which were near 21% of everything screened.
Pf growth 48h: Primary qHTS for delayed death inhibitors of the malarial parasite plastid, 48 hour incubation | P. falciparum luciferase growth in erythrocytes, 48 h | Potency, µM (highest dose often 28.7 µM), hits mostly inhibitors | 310,000 compounds, 5.9% hits | AID 504832, 2011
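In quantitative HTS format, infected erythrocytes bearing luciferase-reporter parasites were treated for a single generation at 37 C. Luminescence after adding detection reagent served as the growth measure.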
Pf growth 96h: Primary qHTS for delayed death inhibitors of the malarial parasite plastid, 96 hour incubation; P. falciparum luciferase reporter growth, 96 h; Potency, µM (titrated, usually from 28.7 µM), usual class: inhibitors; 320,000 compounds, 6.9% hits; AID 504834, 2011
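Compounds incubated with erythrocytes infected by luciferase-expressing P. falciparum (2% hematocrit, 0.05% parasitemia final) for 96 hours, 37 C in 5% CO2. Growth inhibition scored as decreased luciferase luminescence.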
Shiga toxin inh: A qHTS for Small Molecule Inhibitors of Shiga Toxin | 290,000 compounds, 9.2% hits | Vero cells, Shiga toxin protein synthesis inhibition reporter | AID 2315, 2010 | inhibition, % at 38.7 µM; in the data active = inhibition mostly above about 28%, no sharp cut-off; inactive = mostly below about 43%
AMA1 RON2 block: qHTS for Inhibitors of AMA1-RON; Towards Development of Antimalarial Drug Lead: Primary Screen; Plasmodium falciparum AMA1 (3D7) - RON2 peptide interaction; AlphaScreen AMA1-biotinylated RON2 peptide binding; AID 720542, 2013; 360,000 compounds, 0.2% hits; Potency, µM (highest dose often 58.2 µM), most hits filed as inhibitors; also: nearly all actives have a fitted effect of over 45% in size
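AMA1 (3D7) with his tag at 25 nM final met compounds first, then biotinylated RON2 peptide at 25 nM; detection used donor plus acceptor beads, 10 µg/mL apiece, read by AlphaScreen after 30 min at room temperature.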
Cycloheximide cs: Cycloheximide Counterscreen for Small Molecule Inhibitors of Shiga Toxin; cell reporter, cycloheximide protein synthesis inhibition counterscreen; max response, %; 300,000 compounds, 12% hits; AID 2314, 2010; in the data active = max response mostly above about 13%, no sharp cut-off; inactive = mostly below about 14%; also: read at 38.3 µM for the half of the compounds with a filed dose
HCV inhibitor: qHTS Assay for Inhibitors of Hepatitis C Virus (HCV) | Huh7.5.1 HCVcc-Cre infection, luciferase reporter, 44 h | Potency, µM (doses to about 41.8 µM), usual class: inhibitors | 340,000 compounds, 3.4% hits
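A cell-based infection assay in which seeded cells (1,000 per well) receive test compound after 4 h, are inoculated with HCVcc-Cre at approximately 0.5 moi, and are incubated 44 h before luminescence detection.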
Each line names hits and unclear results; the compound was inactive in the other large screens; ! = not active in a repeat. Unless noted, calls follow the shape of the dose curve; as a rule, active = well fitted curve in the direction sought with a large enough effect; inconclusive = small, poorly fitted or top-dose-only effect, or another doubt; inactive = no such curve, though single readings can be large; an effect the other way counts as inactive or inconclusive.

O=C(N/N=C/c1ccccc1)c1cc(-c2ccc3c(c2)OCO3)n[nH]1	Cycloheximide cs 14
O=C(Nc1ccc2ccccc2c1)N1CCN(c2ncccc2C(F)(F)F)CC1	Pf growth 48h inconclusive, Pf growth 96h inconclusive, HCV inhibitor inconclusive
Cc1cc(N/N=C/c2ccc(Cl)cc2)nc(NCc2ccccc2)n1	Pf growth 48h 1µM, Pf growth 96h 0.74µM, HCV inhibitor 35µM
COc1ccc(CCNC(=O)c2ccc3ccccc3n2)cc1	Shiga toxin inh 69, Cycloheximide cs 52
Cc1ccc(S(=O)(=O)NC(=O)c2ccccc2C)cc1	none
C[S+](C)CC[C@H](N)C(=O)O	none (no result: Shiga toxin inh, AMA1 RON2 block, Cycloheximide cs, HCV inhibitor)
CCn1c(COc2cccc(C)c2)nc2ccccc21	Pf growth 48h inconclusive, Pf growth 96h inconclusive, Cycloheximide cs 21
Cc1[nH]c2ccccc2c1C(=O)CN1CC=C(c2ccccc2)CC1	Pf growth 48h 12µM, Pf growth 96h inconclusive
Cc1ccc(C2CN=NC23CCc2ccccc2C3=O)cc1 (stereo unspecified)	Pf growth 96h 3.7µM, Shiga toxin inh 173, Cycloheximide cs 47 (no result: Pf growth 48h)
COc1ccc(/C=N/Nc2nc(C)cc(-c3ccccc3)n2)cc1OC	Pf growth 96h inconclusive, HCV inhibitor inconclusive
CC(C)(C)OC(=O)N1CCN(CCNC(=O)c2ccccc2)CC1	none
O=C(CSc1ccc2ccccc2c1)NCc1cccs1	Cycloheximide cs 32
COc1ccc2[nH]c3c(c2c1)CCn1c-3nc2sc(C(=O)Nc3ccccc3)c(C)c2c1=O	none (no result: AMA1 RON2 block)
CCCCCCn1c(=O)c(C(=O)Nc2ncccc2C)c(O)c2ccccc21	Pf growth 48h inconclusive, Pf growth 96h inconclusive, HCV inhibitor inconclusive
O=C(Nc1ccc(Cl)cc1)N1CCN(c2ccccc2)CC1	Pf growth 48h inconclusive, Pf growth 96h 12µM, Cycloheximide cs 20, HCV inhibitor inconclusive
CC(=O)NC1=NN(C(C)=O)C(C)(c2ccc(C)o2)S1 (stereo unspecified)	Cycloheximide cs 19
COc1ccccc1-c1cccc([C@@H]2C[C@H]3[C@H](CON3C)CN2C(=O)C(C)(C)C)c1	none (no result: Pf growth 48h, Pf growth 96h, Shiga toxin inh, Cycloheximide cs)
CCc1cc2c(Sc3nc4ccccc4s3)ncnc2s1	Pf growth 48h 1.9µM, Pf growth 96h inconclusive
COc1ccc(C2Nc3ccccc3C(=O)N2Cc2ccco2)cc1CN1C(=O)c2ccccc2C1=O (stereo unspecified)	Pf growth 48h 13µM, Pf growth 96h inconclusive, Shiga toxin inh 43!, HCV inhibitor inconclusive
COc1ccc(NC(=O)c2cc(C3CCCCN3S(=O)(=O)c3ccc(F)cc3F)on2)c(C)c1 (stereo unspecified)	none (no result: Pf growth 48h, Pf growth 96h, Shiga toxin inh, Cycloheximide cs, HCV inhibitor)
O=C(COC(=O)CNC(=O)c1sc2ccccc2c1Cl)NC1CCS(=O)(=O)C1 (stereo unspecified)	none (no result: Shiga toxin inh, Cycloheximide cs)
Cc1ccc(CNC(=O)C2CCC(=O)N(C3CC3)C2)cc1 (stereo unspecified)	none
COc1ccc(-c2cc(-c3ccco3)[nH]c(=O)c2C#N)cc1OC	none
Cc1cc(N/N=C/c2cccc(F)c2)nc(NCc2ccccc2)n1	Pf growth 48h inconclusive, Pf growth 96h inconclusive, Shiga toxin inh 65, Cycloheximide cs 20
COc1ccc2[nH]c3c(c2c1)CCC/C3=N\N	Cycloheximide cs 9.7, HCV inhibitor inconclusive
O=c1c2oc3nc4c(cc3c2ncn1CCCc1ccccc1)CCCC4	Pf growth 48h inconclusive, Pf growth 96h inconclusive, Shiga toxin inh 70, Cycloheximide cs 20
CCCOc1c(Br)cc(C(=O)OCc2cc(=O)n3ccsc3n2)cc1OC	HCV inhibitor inconclusive (no result: Pf growth 48h, Pf growth 96h, Shiga toxin inh, Cycloheximide cs)
COc1ccc(C(=O)CCC(=O)N2CCN(c3ccc(C)cc3)C(C)C2)cc1 (stereo unspecified)	Pf growth 96h 9.3µM, HCV inhibitor inconclusive
CO[C@H]1CN(C)C(=O)c2ccc(NS(=O)(=O)c3ccccc3F)cc2OC[C@H](C)NC[C@@H]1C	none (no result: Pf growth 48h, Pf growth 96h, Shiga toxin inh, Cycloheximide cs, HCV inhibitor)
CSCC[C@H](NC(=O)N1CCn2c1nc1ccccc12)C(=O)NCc1ccc(F)cc1	Pf growth 48h inconclusive, Pf growth 96h 12µM
CCc1ncc(CN2CCCCC2C(=O)Nc2ccc(Oc3ccccc3)nc2)cn1 (stereo unspecified)	Pf growth 48h inconclusive
COCCn1c(N)c(C(=O)NCc2cccs2)c2nc3ccccc3nc21	Pf growth 48h inconclusive, Pf growth 96h inconclusive, HCV inhibitor inconclusive
COc1cccc(NC(=O)N(Cc2cc3cc(C)cc(C)c3[nH]c2=O)CC2COCCO2)c1 (stereo unspecified)	Pf growth 48h 9.3µM, HCV inhibitor inconclusive

Bioassay records: PubChem, National Center for Advancing Translational Sciences (NCATS)
